# This is part of a sample that, as a whole, favours compounds with a hit. Of some 83,000 tested, about 20% had one in any assay.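 Each cell line was grown in a 96-well plate and treated with one concentration of compound for 48 hours. Values below 10 were considered active.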 Calls of active or inactive are those of the source.
# System: RXF 393 renal
# Test: NCI-60 one-dose screen, 48 h (100 = growth as untreated, 0 = no growth, -100 = all killed)
# Conditions: 10 µM unless noted
row,SMILES,growth
1,CCC1CCc2nc3sc(C(=O)Nc4ccccc4F)c(N)c3cc2C1 (stereo unspecified),79.6% (inactive)
2,Cc1nn(-c2ccc(Cl)cc2)c(=O)n1CCOc1ccccc1Cl,115% (inactive)
3,COc1cc(/C=C2\CCCC3=C2NC(C)=NC3c2cc(OC)c(OC)c(OC)c2)cc(OC)c1OC (stereo unspecified),22.7% (inactive)
4,c1ccc([P+](CCC[P+](c2ccccc2)(c2ccccc2)c2ccccc2)(c2ccccc2)c2ccccc2)cc1,104% (inactive)
5,CC1=C(C#N)C(C)(C)C(C#N)=C(C)N1,117% (inactive)
6,COc1cc(C(=O)OCCCCCCCCCCC[P+](c2ccccc2)(c2ccccc2)c2ccccc2)ccc1O,-53.4% (active)
7,Nc1c(C(=O)Nc2ccccc2)sc2nc3c(cc12)CCCCC3,-5.96% (active)
8,COc1cccc(C2CC(=O)Nc3c2c(C)nn3-c2nc3ccccc3[nH]2)c1OC (stereo unspecified),64.2% (inactive)
9,COc1cc(C(=O)/C=C/c2cc(C(=O)c3cc(OC)c(OC)c(OC)c3)ccc2OC)ccc1N,-32.5% (active)
10,COc1ccc(NC(=O)c2cc3ccccc3nc2Nc2cc(OC)c(OC)c(OC)c2)cc1,60.5% (inactive)
11,O=S(=O)(O)CCl,107% (inactive)
12,O=C(CN1CCOCC1)Nc1ccc(-c2nc3ccccc3s2)cc1,111% (inactive)
13,COc1cc(/C=C\c2cc(OC)c(OC)c(OC)c2)cc(N/C=C\C(=O)c2c[nH]c3ccccc23)c1OC,-35.3% (active)
14,CC(C)C[C@H](NC(=O)[C@@H](Cc1ccccc1)n1ccc(Nc2ccccc2)cc1=O)B(O)O,-80.2% (active)
15,Cc1ccc2c(c1)C(=O)C(c1c(-c3[nH]c(=O)c4ccc(C)cc4c3O)c(O)c3ccccc3c1O)=NC2=O,-10.8% (active)
16,C=CCn1c(C)nc2ccc(Nc3nc(Nc4ccc(F)cc4)nc4ccccc34)cc21,66.6% (inactive)
17,COc1ccccc1CNCCCN1C(=O)c2ccc3c4c(ccc(c24)C1=O)C(=O)N(CCCNCCCCNCCCCN)C3=O,22.6% (inactive)
18,COc1ccc2c(c1)C(=O)/C(=C/c1ccc(O)cc1)O2,-59.9% (active)
19,COc1ccc(-c2cn[nH]c2-c2cc(OC)c3c(c2)OCO3)cc1,-31.3% (active)

row,SMILES,growth
1,CCCCCCCCCCCCNC(=S)N/N=C/c1ccc(Cl)c(Cl)c1,108% (inactive)
2,O=C1Nc2ccc(Br)cc2C1=N/C=c1\[nH]c(=O)/c(=C/c2ccc(Cl)cc2)s1,94.9% (inactive)
3,O=C(CNc1c(Cl)cccc1Cl)Nc1ccc(-c2nc3ccccc3s2)cc1,86.6% (inactive)
4,CCn1c(=O)c2c(=O)c3c4c(oc3oc2c2ccccc21)C(=O)c1ccccc1C4=O,106% (inactive)
5,CN1CCN(c2ccc3cc(-c4nc5ccccc5[nH]4)c(=O)oc3c2)CC1,108% (inactive)
6,COc1ccc(OC)c(C(=O)c2oc3ccc(Br)cc3c2N)c1,-30.1% (active)
7,Cc1ccc(Cn2c(-c3nonc3N)nc3ccccc32)cc1,82.1% (inactive)
8,Cc1ccc(S(=O)(=O)NCCCNc2nccc(-c3c(-c4ccccc4)nc4sccn34)n2)cc1,65% (inactive)
9,COC1=CC(c2ccc[nH]2)=N/C1=C\c1[nH]c(C)c(C(=O)CCCCC(=O)Oc2ccc3c(c2)CCC2C3CC[C@]3(C)[C@@H](O)CC[C@@H]23)c1C (stereo partly specified),62.4% (inactive)
10,Cc1cccc(NC(=O)c2sc3nc4c(cc3c2N)CCC4)c1C,-4.81% (active)
11,Nc1c(C(=O)Nc2c(Cl)cccc2Cl)sc2nc3c(cc12)CCCCC3,3.29% (active)
12,COc1cc(OC)c(C(=O)/C=C/c2ccc(C(F)(F)F)cc2)c(OC)c1,41.1% (inactive)
13,Cn1c(-c2nonc2NC(=O)c2ccc(F)cc2)nc2ccccc21,109% (inactive)
14,CCOC(=O)C1=C(CSC(=S)N(C2CCCCC2)C2CCCCC2)N(C)C(=O)NC1c1ccccc1 (stereo unspecified),43.6% (inactive)
15,COC12CC(=O)C(C(C)=O)=C(O)C1(C)c1c(O)c(C)c(O)c(C(C)=O)c1O2 (stereo unspecified),90.3% (inactive)
16,COc1ccc(C2=CC(c3ccc(Oc4ccnc5cc(Cl)ccc45)c(OC)c3)c3c(nc(OC)[nH]c3=O)N2)cc1 (stereo unspecified),78% (inactive)
17,COc1ccc(Cn2cc(COc3cc(/C=C/C(=O)c4cc(OC)c(OC)c(OC)c4)ccc3OC)nn2)cc1,90.3% (inactive)
18,O=C(Nc1ccc(OCc2nnc(-c3ccc(Cl)cc3)o2)c(F)c1)Nc1ccc(Cl)c(Cl)c1,50.7% (inactive)
19,O=C(CNc1ccc(Cl)cc1)Nc1ccc(-c2nc3ccccc3s2)cc1,84.2% (inactive)

# System: SF-268 CNS
# Test: as above
# Conditions: 10 µM unless noted
row,SMILES,growth
1,CCC1CCc2nc3sc(C(=O)Nc4ccccc4F)c(N)c3cc2C1 (stereo unspecified),61.5% (inactive)
2,Cc1nn(-c2ccc(Cl)cc2)c(=O)n1CCOc1ccccc1Cl,106% (inactive)
3,COc1cc(/C=C2\CCCC3=C2NC(C)=NC3c2cc(OC)c(OC)c(OC)c2)cc(OC)c1OC (stereo unspecified),21.2% (inactive)
4,c1ccc([P+](CCC[P+](c2ccccc2)(c2ccccc2)c2ccccc2)(c2ccccc2)c2ccccc2)cc1,69.2% (inactive)
5,CC1=C(C#N)C(C)(C)C(C#N)=C(C)N1,100% (inactive)
6,COc1cc(C(=O)OCCCCCCCCCCC[P+](c2ccccc2)(c2ccccc2)c2ccccc2)ccc1O,-74.3% (active)
7,Nc1c(C(=O)Nc2ccccc2)sc2nc3c(cc12)CCCCC3,30.5% (inactive)
8,COc1cccc(C2CC(=O)Nc3c2c(C)nn3-c2nc3ccccc3[nH]2)c1OC (stereo unspecified),76.4% (inactive)
9,COc1cc(C(=O)/C=C/c2cc(C(=O)c3cc(OC)c(OC)c(OC)c3)ccc2OC)ccc1N,-28.1% (active)
10,COc1ccc(NC(=O)c2cc3ccccc3nc2Nc2cc(OC)c(OC)c(OC)c2)cc1,66.6% (inactive)
11,O=S(=O)(O)CCl,100% (inactive)
12,O=C(CN1CCOCC1)Nc1ccc(-c2nc3ccccc3s2)cc1,110% (inactive)
13,COc1cc(/C=C\c2cc(OC)c(OC)c(OC)c2)cc(N/C=C\C(=O)c2c[nH]c3ccccc23)c1OC,72% (inactive)
14,CC(C)C[C@H](NC(=O)[C@@H](Cc1ccccc1)n1ccc(Nc2ccccc2)cc1=O)B(O)O,-31.6% (active)
15,Cc1ccc2c(c1)C(=O)C(c1c(-c3[nH]c(=O)c4ccc(C)cc4c3O)c(O)c3ccccc3c1O)=NC2=O,9.4% (active)
16,C=CCn1c(C)nc2ccc(Nc3nc(Nc4ccc(F)cc4)nc4ccccc34)cc21,66% (inactive)
17,COc1ccccc1CNCCCN1C(=O)c2ccc3c4c(ccc(c24)C1=O)C(=O)N(CCCNCCCCNCCCCN)C3=O,4.92% (active)
18,COc1ccc2c(c1)C(=O)/C(=C/c1ccc(O)cc1)O2,97.9% (inactive)
19,COc1ccc(-c2cn[nH]c2-c2cc(OC)c3c(c2)OCO3)cc1,37.6% (inactive)

row,SMILES,growth
1,CCCCCCCCCCCCNC(=S)N/N=C/c1ccc(Cl)c(Cl)c1,118% (inactive)
2,O=C1Nc2ccc(Br)cc2C1=N/C=c1\[nH]c(=O)/c(=C/c2ccc(Cl)cc2)s1,95.2% (inactive)
3,O=C(CNc1c(Cl)cccc1Cl)Nc1ccc(-c2nc3ccccc3s2)cc1,46.2% (inactive)
4,CCn1c(=O)c2c(=O)c3c4c(oc3oc2c2ccccc21)C(=O)c1ccccc1C4=O,84.3% (inactive)
5,CN1CCN(c2ccc3cc(-c4nc5ccccc5[nH]4)c(=O)oc3c2)CC1,105% (inactive)
6,COc1ccc(OC)c(C(=O)c2oc3ccc(Br)cc3c2N)c1,47.3% (inactive)
7,Cc1ccc(Cn2c(-c3nonc3N)nc3ccccc32)cc1,81.5% (inactive)
8,Cc1ccc(S(=O)(=O)NCCCNc2nccc(-c3c(-c4ccccc4)nc4sccn34)n2)cc1,38.6% (inactive)
9,COC1=CC(c2ccc[nH]2)=N/C1=C\c1[nH]c(C)c(C(=O)CCCCC(=O)Oc2ccc3c(c2)CCC2C3CC[C@]3(C)[C@@H](O)CC[C@@H]23)c1C (stereo partly specified),44.6% (inactive)
10,Cc1cccc(NC(=O)c2sc3nc4c(cc3c2N)CCC4)c1C,35.1% (inactive)
11,Nc1c(C(=O)Nc2c(Cl)cccc2Cl)sc2nc3c(cc12)CCCCC3,60.5% (inactive)
12,COc1cc(OC)c(C(=O)/C=C/c2ccc(C(F)(F)F)cc2)c(OC)c1,55.9% (inactive)
13,Cn1c(-c2nonc2NC(=O)c2ccc(F)cc2)nc2ccccc21,109% (inactive)
14,CCOC(=O)C1=C(CSC(=S)N(C2CCCCC2)C2CCCCC2)N(C)C(=O)NC1c1ccccc1 (stereo unspecified),49% (inactive)
15,COC12CC(=O)C(C(C)=O)=C(O)C1(C)c1c(O)c(C)c(O)c(C(C)=O)c1O2 (stereo unspecified),78.4% (inactive)
16,COc1ccc(C2=CC(c3ccc(Oc4ccnc5cc(Cl)ccc45)c(OC)c3)c3c(nc(OC)[nH]c3=O)N2)cc1 (stereo unspecified),61.6% (inactive)
17,COc1ccc(Cn2cc(COc3cc(/C=C/C(=O)c4cc(OC)c(OC)c(OC)c4)ccc3OC)nn2)cc1,94.6% (inactive)
18,O=C(Nc1ccc(OCc2nnc(-c3ccc(Cl)cc3)o2)c(F)c1)Nc1ccc(Cl)c(Cl)c1,53.3% (inactive)
19,O=C(CNc1ccc(Cl)cc1)Nc1ccc(-c2nc3ccccc3s2)cc1,24.1% (inactive)

# Reference: PubChem BioAssay (NCI)
